Hit rate of the full screen: of about 290,000 compounds, about 3,000 (1%) were called active. Cut-off read from the data, not from the text of the source: active = inhibition mostly above about 36% (no sharp cut-off); inactive = mostly below about 34%. The entries come from a sample that favours actives as a whole.
assay: inhibition of NOD1-driven NF-kB reporter – cell-based, luminescence, uHTS, primary screen (AID 1578); details: NOD1-driven NF-kB luciferase reporter cells, at 4 µM, hits give high values;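 note: HEK-293T reporter cells stimulated with the NOD1 agonist gamma-tri-DAP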

inhibition, active:
O=C(Nc1ccc(N2CCOCC2)cc1)c1cnccn1 52.9%
Cc1nn(-c2ccccc2)nc1C(=O)Nc1nnc(C(F)(F)F)s1 54.4%
C=CCn1c(C)cc(C2=NNC(=NCC)SC2)c1C 103%
CCCSC(=S)c1c(C)[nH]n(-c2ccccc2)c1=O 50.5%
Cc1ccc(CS(=O)(=O)CCC(=O)NCCN2CCCCC2C)cc1 (stereo unspecified) 96.5%
O=C(NCc1ccccc1)C1=C[C@@H](c2csc3ccccc23)C[C@@H](OCc2ccc(CO)cc2)O1 43.8%
CCOC(=O)c1sc(NC(=O)c2cccc(S(=O)(=O)N3CCc4ccccc43)c2)c(C#N)c1C 79.7%
CCOC(=O)CNC(=O)CSc1nnc(NC(=O)c2ccc(C)cc2)s1 44.8%
COc1ccccc1N1CCN(C(=O)CSc2nc3ccccc3nc2N2CCC(C)CC2)CC1 58.1%
CCN(CC)c1ncnc2ccc(Br)cc12 67.5%
CSCCC(NC(=O)c1cccc(C)c1)C(=O)Nc1sccc1C(N)=O (stereo unspecified) 68.6%
O=C(O)c1cc(S(=O)(=O)O)cc(Nc2c3ccccc3nc3ccccc23)c1O 30.7%

inhibition, inactive:
Cc1ccc(CC2S/C(=N/c3ccccn3)NC2=O)cc1 (stereo unspecified) 17%
Cc1ccc(NS(=O)(=O)c2cn(C)c(=O)n(C)c2=O)cc1C -34.3%
CC1CCCN(S(=O)(=O)c2ccc3oc(=O)ccc3c2)C1 (stereo unspecified) -39.5%
COc1ccc(-n2c(Cn3nnc4ccccc43)n[nH]c2=S)cc1 12%
COCC1CCN(Cc2cn[nH]c2-c2cc3ccccc3o2)C1 (stereo unspecified) -18.7%
O=C(O)c1ccc(Oc2c(C(F)(F)F)oc3cc(O)ccc3c2=O)cc1 -31.7%
CC(=O)Nc1ccc(Br)c2ccccc12 -4.6%
CCN(CC)S(=O)(=O)c1ccc(S(=O)(=O)N2CCN(C(=O)c3ccco3)CC2)cc1 -3.5%
Cc1ccc(CN2CCN(Cc3cccn3-c3ccc(Cl)cn3)CC2CCO)o1 (stereo unspecified) -17.4%
CC(C)Oc1ccccc1/C=N/NC(=O)c1ccccc1Cl 0.5%
Cc1ccc(CNC(=O)Cc2ccc(-n3cccc3)cc2)cc1 -32.1%
CN(CC(=O)Nc1c(Cl)cccc1Cl)C(=O)CCCN1C(=O)c2ccccc2C1=O 15.6%
O=C(N/N=C/c1cccnc1)c1ccc(CN2c3cccc4cccc(c34)S2(=O)=O)cc1 -27.8%
CCN(c1ccccc1)S(=O)(=O)c1ccc2c(c1)CC(C)N2C(=O)C1CC1 (stereo unspecified) -12.9%
CCC(C)(C)NC(=O)C(c1ccc(OC)cc1)N(C(=O)CCC(=O)Nc1cc(C)on1)c1ccc(F)cc1 (stereo unspecified) -11.7%
O=C(c1cc2cc(Cl)ccc2o1)N1CCCC1 -13%
Cc1ccc(N/N=C(\C#N)C(=O)c2ccsc2)cc1 -5.4%
N#C/C(=C\c1ccc(OCC(N)=O)cc1)c1ccccc1 -59.4%
O=C(O)c1ccc(-c2nc3ccccc3[nH]2)cc1 -38.1%
Cc1ccc(Nc2ncnc3c2nnn3Cc2ccccc2)cc1 -7.5%
CC1CCCCN1C(=O)C(=O)c1cn(CC(=O)N2CCCCCC2)c2ccccc12 (stereo unspecified) -20.8%
CC1(C)CN=C(N(C(=O)Nc2ccccc2)c2ccccc2F)S1 -4.1%
Cc1ccccc1NC(=O)c1c(-c2ccccc2)noc1C -7.9%
Cn1ncc(Cl)c1C(=O)Nc1sc2c(c1C(N)=O)CCC2 -24.6%
Cc1cc(C(=O)N/N=C/c2ccc([N+](=O)[O-])cc2)c2ccccc2n1 8.1%
CSc1nc(C)cc(OCCNS(=O)(=O)c2cc(C)ccc2C)n1 -15%
C/C(=N\NC(=O)c1c(C)nc2ccccn12)c1cccc([N+](=O)[O-])c1 -11.1%
NCCc1nnc(SCC(=O)Nc2ccc(Br)cc2)o1 -15.9%
CCOC(=O)c1nnn(CC(=O)NC(=O)Nc2ccccc2)c1C(=O)OCC -7.4%
Cn1c(CNC(=O)c2ccc(F)cc2)cc2ccccc21 -17.9%
O=C(Nc1cccnc1)c1cc(-c2ccc(Br)cc2)nc2ccccc12 -14.6%
Cc1cc(-c2ccc(C)c(S(=O)(=O)N3CCN(c4ccccn4)CC3)c2)on1 -13%
Fc1cccc(Cl)c1CNC(c1ccccc1)c1ccccc1 9.2%
COc1cccc(C(=O)NCCNC(=O)c2ccc(C)nc2)c1 -6.6%
Cc1ccc(C(=O)Nc2cccc(C(F)(F)F)c2)cc1Nc1ccccn1 -7.5%
COc1ccc(CNc2ncnc3cc(OC)c(OC)cc23)cc1OC -17%
COc1ccc(CCNC(=O)C/C(C)=N/NC(=O)COc2ccc(C)cc2Br)cc1OC 39.1%
C/C(=N/OCC(=O)NCCCCCCNC(=O)CO/N=C(/C)c1cccs1)c1cccs1 -2.7%
O=S(=O)(c1cc(F)ccc1F)N1CCN2CCCC2C1 (stereo unspecified) 50.7%
CCc1nnc(NC(=O)c2ccc(S(=O)(=O)N3CCc4ccccc4C3)cc2)s1 -1.9%
CCN1C=C(Cc2cccs2)C2=C(C1)C(c1cccs1)C(C#N)=C(N)O2 (stereo unspecified) 30.4%
CCc1nnc(NC(=O)c2ccc(NC(=O)C(C)C)cc2)s1 -39.9%
COc1cc(C(=O)Nc2sc(C)c(C)c2C(=O)O)cc(OC)c1OC -18.1%
COc1ccc2cc(S(=O)(=O)N3CCOCC3)ccc2c1 -5.6%
O=C(O)/C=C/c1ccccc1[N+](=O)[O-] 2.2%
C/C(=N\NC(=O)c1ccoc1C)c1ccc(Br)s1 15.3%
CCOc1ccc(C(=O)Nn2cnnc2)cc1OCC -0.7%
COC(=O)c1c(NC(=O)C(C)C)sc(C(=O)N2CCOCC2)c1C 5.6%
Clc1ccc(-n2ncc3c(N4CCCC4)ncnc32)cc1 39.9%
COc1ccc(-n2cc(CNC3CCOCC3)c(-c3cccc(F)c3)n2)cc1 21.8%
Cc1nc(NC(=O)c2ccccc2)sc1C -84.9%
COc1cc(/C=C2/C(=O)NN(c3ccc(Cl)c(Cl)c3)C2=O)cc([N+](=O)[O-])c1O 14.3%
CCOc1cc(C(C(=O)NCC2CCCO2)N(C(=O)Cn2nnc3ccccc32)c2ccccc2C(C)=O)ccc1O (stereo unspecified) -47.9%
COc1cc(OC)cc(C(=O)NNC(=S)NC2CC2)c1 -35.8%
COc1ccc(-n2ncc3c(N4CCC(C)CC4)ncnc32)cc1 -5.4%
COc1ccc(N2C(=O)c3ccccc3NC2c2cccnc2)cc1 (stereo unspecified) -14.4%
CCN(CC)C(=O)CSc1n[nH]c(=S)n1N -12.5%
Cc1ccc(C(=O)NCCn2cc(SCC(=O)Nc3cc(C)on3)c3ccccc32)cc1 -10.3%
CCOC(=O)C1CCN(c2ccc(-c3cccs3)nn2)CC1 -0.9%
Cc1ccc(C)c(N2CCN(C(=O)CCNC(=O)Cn3ccc4ccccc4c3=O)CC2)c1 33%
CCCC(=O)NC(=S)Nc1cccc(Cl)c1N1CCCCC1 -26.4%
O=C(Cc1ccc(Cl)cc1Cl)Nc1ccncc1 42.8%
COCc1cc(C)nc(N2CCCCC2)c1C#N -7.1%
COc1ccc(NC(=O)c2cc(S(=O)(=O)N(Cc3ccccc3)c3ccccc3)ccc2Cl)cn1 10.8%
CCOC(=O)CCNC(=O)N1CCCC(Cc2ccccc2)(C(=O)OCC)C1 (stereo unspecified) -26.2%
Cn1nc(-c2ccccc2)c2cc(C(=O)O)sc21 -19.4%
COC(=O)c1ccccc1C(=O)c1cccc2ccccc12 30.1%
COc1ccc(-c2nc(C)ncc2-c2ccc(Cl)cc2)c(O)c1 5.6%
Cc1nnc(NC(=O)CN2CCN(Cc3c(Cl)cccc3Cl)CC2)s1 2.8%
COc1ccccc1CC(=O)NC1CC1 -10.2%
CC(C)N=c1scc(-c2cccs2)n1/N=C/c1ccc(O)c(O)c1O 54.6%
COC(=O)N/N=C/c1cn(CCCOc2ccccc2)c2ccccc12 25.7%
CCc1cccc(NC(=O)CCS(=O)(=O)c2ccc3c(c2)NC(=O)CO3)c1 -12.9%
C/C(=N\NC(=O)C1CC1)c1cccs1 -17.5%
Cc1ccc(-n2[nH]c(=O)c3cccnc32)cc1 4.2%
CCN1CCN(c2ncnc3sc(C)c(-c4ccccc4)c23)CC1 -8.6%
COc1ccc(Nc2nc(-c3c(C)nc4ncccn34)cs2)cc1 17.6%
COc1cc2ncnc(NCc3ccccc3)c2cc1OC -4.6%
CC(=O)c1ccc(C(=O)N2CCCC(CO)(Cc3ccccc3C)C2)s1 (stereo unspecified) -39%
CCSc1nc2ccc(OC)cc2cc1C#N -45.3%
C/C(=N\NC(=O)c1cccc(Br)c1)c1cccc(NC(=O)c2ccc(C)o2)c1 -55.5%
Cc1ccc(NC(=O)c2ccc(OC(=O)C(C)Oc3ccc(Cl)cc3C)cc2)cc1 (stereo unspecified) -12.4%
CC(C)(CO)NS(=O)(=O)c1ccc2c(c1)oc(=O)c1cc(S(=O)(=O)NC(C)(C)CO)ccc12 -6.5%
COc1ccc(NC(=O)C2CC(=O)OC2c2ccccc2)cc1 (stereo unspecified) -23.5%
N#Cc1c(-c2ccccc2)nc(SCc2ccc(Cl)cc2)[nH]c1=O -2.4%
CC1=C(C(=O)OCc2ccccc2)C(c2cccc([N+](=O)[O-])c2)NC(=O)N1 (stereo unspecified) 13.3%
O=C(N/N=C/c1ccccn1)c1ccccc1 -39%
CCN1C(=O)N(CC)C2C1N(C(C)=O)C(=O)N2C(C)=O (stereo unspecified) -26.2%
C=C(C)[C@@H]1CCC2(C(=O)O)CC[C@]3(C)[C@H](CC[C@@H]4[C@@]5(C)CCC(=O)C(C)(C)[C@@H]5CC[C@]43C)[C@@H]12 (stereo partly specified) 48.4%
